# Compounds with a hit are over-represented: about 1.3% of the library has one in this group of screens.
# LYPLA1 counter: LYPLA1 (human) inhibition in PME1 counter-screen | O75608 | recombinant LYPLA1, FP-Rh probe fluorescence polarization | inhibition, % at 5.9 µM | 0.16% of 320,000 active | AID 2174;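 active = inhibition above the mean of all tested compounds plus 3 SD, set per campaign, cut at about 14% in these data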;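 also: inhibitors block serine hydrolase probe labeling of LYPLA1 so polarization falls; 0% = enzyme with DMSO and 100% = wells lacking LYPLA1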
# Target sequence (O75608 whole entry, looked up): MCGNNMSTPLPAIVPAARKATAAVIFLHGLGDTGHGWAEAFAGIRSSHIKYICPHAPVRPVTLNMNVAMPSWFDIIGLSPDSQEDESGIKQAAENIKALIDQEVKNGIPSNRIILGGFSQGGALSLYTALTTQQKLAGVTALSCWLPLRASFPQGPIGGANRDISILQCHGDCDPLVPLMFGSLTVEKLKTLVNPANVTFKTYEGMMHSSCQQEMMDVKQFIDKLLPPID
# PREPL inhibitor: inhibitors of human prolyl oligopeptidase-like enzyme PREPL | Q4J6C6 | recombinant PREPL, fluorescence polarization activity-based probe | inhibition, % at 5.96 µM | 0.68% of 320,000 active; in the data active = inhibition above about 43%;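 also: 0% = enzyme with DMSO and 100% = wells lacking enzyme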
# Fam108B counter: counter-screen for RBBP9 inhibitors: inhibitors of mouse Fam108B; recombinant Fam108B, FP-Rh probe fluorescence polarization; inhibition, % at 9.51 µM; 0.33% of 300,000 active;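 active = inhibition above the screen mean inhibition plus 3 SD, computed separately per campaign, cut at about 18% in these data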;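 also: inhibitors lower polarization as less probe binds the enzyme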
# LYPLA2 counter: blocks human lysophospholipase 2, a PME1 counter-screen. O95372. recombinant LYPLA2, FP-Rh probe fluorescence polarization. inhibition, % at 5.9 µM. 0.38% of 320,000 active;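 active = inhibition above the screen-wide mean plus 3 SD, limit set per campaign, cut at about 26% in these data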;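 also: 0% = LYPLA2 with DMSO and 100% = wells lacking LYPLA2 enzyme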
# PME-1 inh: blocks human protein phosphatase methylesterase 1 | Q9Y570 | recombinant PME-1, FP-Rh probe fluorescence polarization | inhibition, % at 5.9 µM | 0.53% of 320,000 active;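 active = inhibition above the campaign mean of all compounds plus 3 SD, cut at about 26% in these data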;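 also: competitive labeling of PME-1 active site by serine hydrolase directed probe; 0% = PME-1 with DMSO and 100% = wells lacking PME-1 enzyme; inhibitors block probe labeling so polarization falls and inhibition rises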
# Target sequence (Q9Y570 whole entry, looked up): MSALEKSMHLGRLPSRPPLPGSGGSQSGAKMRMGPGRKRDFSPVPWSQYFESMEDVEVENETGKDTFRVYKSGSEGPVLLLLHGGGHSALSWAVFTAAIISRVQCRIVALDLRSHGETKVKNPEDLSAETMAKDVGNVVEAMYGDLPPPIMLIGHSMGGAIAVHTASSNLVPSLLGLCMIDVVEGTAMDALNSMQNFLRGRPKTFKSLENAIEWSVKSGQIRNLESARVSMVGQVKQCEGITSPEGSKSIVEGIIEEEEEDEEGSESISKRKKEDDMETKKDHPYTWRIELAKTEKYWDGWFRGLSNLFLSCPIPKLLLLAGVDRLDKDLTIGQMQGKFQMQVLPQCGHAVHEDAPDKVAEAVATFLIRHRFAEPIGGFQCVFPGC
# LYPLA1 confirm: LYPLA1 (human) inhibition, confirmation counter-screen | shares compounds with LYPLA1 counter | AID 2233 | recombinant LYPLA1, FP-Rh probe fluorescence polarization | inhibition, % at 5.9 µM | 69% of 480 active;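 active = mean inhibition across replicates above the hit cutoff set in the primary screen, cut at about 15% in these data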;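 also: loss of FP-Rh probe labeling of LYPLA1 seen as lower polarization; 0% = LYPLA1 with DMSO and 100% = wells lacking LYPLA1 enzyme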
# An asterisk follows results filed as active; / = no result given.
SMILES,LYPLA1 counter,PREPL inhibitor,Fam108B counter,LYPLA2 counter,PME-1 inh,LYPLA1 confirm
Cc1cccc(Oc2coc3cc(OC(=O)c4cccs4)ccc3c2=O)c1,3.3,33.5,-5.6,16.0,1.1,/
Cc1ccc(-n2c(O)c(C=Nc3ccccc3-c3n[nH]c(=S)[nH]c3=O)c3ccccc3c2=O)c(C)c1,14.8*,9.1,7.8,-3.9,-9.4,15.1*
CCOC(=O)C1CCCCN1S(=O)(=O)c1ccc2c(c1)CC(C)N2C(=O)C1CCC1 (configuration not stated),15.3*,8.8,4.7,11.7,2.6,8.9
COc1ccc(S(=O)(=O)Nc2ccc(Cc3ccncc3)cc2)cc1OC,20.3*,6.8,3.9,1.2,14.7,28.2*
CCNC(=S)NNC(=O)Cn1c(=O)c2c(ncn2CCOC)n(Cc2ccccc2)c1=O,40.9*,-2.5,-3.6,-9.7,-4.3,1.3
Cn1c(=N)n(CC(=O)c2ccccc2)c2ccccc21,3.1,11.9,-0.2,2.4,0.8,/
COc1cc(/C=N/N2CCN(Cc3ccc(Cl)cc3)CC2)cc(Br)c1O,48.9*,19.1,-1.1,22.0,2.2,53.8*
O=[N+]([O-])c1cccc(NC(=S)Nc2nc(-c3ccc(Cl)cc3Cl)cs2)c1,-8.2,11.3,-16.3,-11.3,8.9,/
COc1ccc(NC(=O)C2CCC(CNc3c(N4CCCCC4)c(=O)c3=O)CC2)cc1OC (configuration not stated),17.0*,1.2,-2.8,1.8,-0.8,21.0*
CC1CC(C)CN(S(=O)(=O)c2ccc3c(c2)CC(C)N3C(=O)C2CC2)C1 (configuration not stated),28.7*,11.1,-0.7,1.0,11.5,31.1*
Cc1c(C(=O)OCC(=O)NCc2ccco2)cccc1[N+](=O)[O-],-0.8,3.4,/,0.3,-1.2,/
O=C(CCNc1ccc(Cc2ccncc2)cc1)c1cccc([N+](=O)[O-])c1,18.3*,18.7,7.3,20.4,10.5,35.6*
COC(=O)N/N=C/c1cc(N=Nc2ccccc2)ccc1O,-0.8,-20.8,4.5,0.0,3.3,/
Cc1c(N=Cc2ccco2)c(=O)n(-c2ccccc2)n1C,-1.6,0.1,-5.5,-2.0,-0.3,/
COc1cc(/C=C2\SC(=O)N(CC(=O)Nc3ccc(C)cc3)C2=O)cc(Cl)c1OCC(=O)O,-2.1,-6.3,-6.0,19.0,-1.2,/
CNc1oc(-c2cccc3ccccc23)nc1C#N,17.0*,11.0,6.2,7.0,5.9,5.5
CC1=CC(C)(C)N2C(=O)C(=Nc3ccc(O)cc3)c3cccc1c32,16.7*,34.1,16.0,20.3,44.4*,4.7
c1ccc2c(-c3cncc4ccccc34)cncc2c1,-1.5,-24.9,-0.2,0.7,0.6,/
O=C(NC1CC2CCCC(C1)N2C(=O)Nc1ccccc1F)C1CC1 (configuration not stated),4.2,-1.9,-0.1,4.2,-2.5,/
O=C(c1ccccc1)N1CCN(C(=O)c2ccc([N+](=O)[O-])cc2)CC1,0.6,3.5,-1.7,-2.1,-3.8,/
CCOc1ccc(C2OC34CCCCC3C(C#N)(C#N)C2(C#N)C(=N)O4)cc1OC (configuration not stated),20.9*,16.5,16.9,25.3,21.4,8.2
CCOc1ccc(C(=O)NCC(=O)N2CCC3(CC2)NCCc2[nH]cnc23)cc1,-2.6,-2.6,-2.3,-1.4,-4.7,/
Cc1cccc(C)c1NC(=O)CN(C)C(=O)c1ccc2nc[nH]c2c1,-1.8,21.8,3.6,0.8,-8.5,/
CCOC(=O)c1ccc(N2C(=O)c3n[nH]c(C)c3C2c2ccc(OC)c(OC)c2)cc1 (configuration not stated),29.4*,-29.4,-5.3,9.3,-0.2,42.3*
Cc1cc(Nc2ccc(O)cc2)ccc1N,16.0*,31.4,/,20.8,35.5*,0.4
SMILES,LYPLA1 counter,PREPL inhibitor,Fam108B counter,LYPLA2 counter,PME-1 inh,LYPLA1 confirm
O=C(O)/C=C\C(=O)Nc1ccc(N2CCN(c3cccc(Cl)c3)CC2)cc1,1.9,28.0,0.3,5.7,7.1,/
Cc1onc(-c2ccccc2Cl)c1C(=O)NCc1ccc2c(c1)cc(C)n2C,16.0*,29.9,8.2,21.9,23.1,13.2
CCOC(=O)[C@H]1[C@H]2COc3ccc(Cl)cc3[C@@H]2N2C(=O)CN(C)C(=O)[C@@]12C,-1.3,12.4,/,0.8,-3.1,/
CC1CC(C)CN(S(=O)(=O)c2ccc3c(c2)CC(C)N3C(=O)C2CCC2)C1 (configuration not stated),54.5*,1.4,0.0,14.0,2.8,54.2*
O=C1CN=C(Nc2ccccc2)N1Cc1cccs1,-2.6,-3.7,4.3,1.8,-1.9,/
O=C(O)CCCCCCCCCCCc1ccccc1,18.4*,4.5,3.4,25.7,-0.1,27.5*
CC(C)C(C)(C#N)NC(=O)CSc1nc2scc(-c3ccc(F)cc3)c2c(=O)n1Cc1ccccc1 (configuration not stated),-10.8,20.9,-8.5,-19.6,-13.0,/
COC(=O)c1ccc(Oc2ccc(S(=O)(=O)N3CCCCC3)cc2N)cc1,26.2*,4.9,-0.9,16.9,3.0,46.7*
CNc1ccc(/C=C(\CCC(=O)O)c2nc3ccccc3s2)cc1[N+](=O)[O-],16.4*,24.1,12.6,11.1,25.5,21.7*
COc1ccccc1/C=C/C=N/N1CCN(Cc2ccc(Cl)cc2)CC1,18.9*,27.9,-0.3,21.1,0.8,25.8*
COc1cccc2cc(C(=O)C3=C(O)C(=O)N(CCN4CCOCC4)C3c3ccc(Cl)cc3)oc12 (configuration not stated),-3.0,15.4,1.5,-6.4,2.4,/
N#Cc1c(NC(=O)CSc2nc(N)cc(=O)[nH]2)sc2c1CCCC2,45.6*,7.3,-0.5,13.8,1.8,46.5*
O=C1CCC([N+](=O)[O-])C(c2ccc(-c3ccccc3)cc2)N1 (configuration not stated),22.0*,4.4,3.1,10.5,6.6,24.0*
O=C(Cc1ccccc1)Nc1nc2ccccc2s1,-7.3,-8.1,-0.4,-5.1,-7.0,/
CCC(C)C(NC(=O)OC(C)(C)C)C(=O)NC(C(=O)NC(C)C(N)=O)C(C)C (configuration not stated),6.3,10.0,-0.8,-3.3,-5.1,/
CCOC(=O)C1(O)CSc2nc3sc(C(=O)O)c(C)c3c(=O)n21 (configuration not stated),14.5*,8.7,-1.5,12.6,4.0,4.9
Fc1ccc(Nc2ncnc3sccc23)cc1,1.0,-25.9,-2.2,-0.2,2.5,/
COc1cccc(CC2(CO)CCCN(Cc3ccc(OC)c(C)c3OC)C2)c1 (configuration not stated),-2.1,14.2,-0.6,-2.7,-1.2,/
COc1ccc(CCNCc2ccc(OCC(=O)N3CCCCC3)c(OC)c2)cc1OC,-1.1,-8.2,0.5,3.1,-1.3,/
CCc1nnc(NC(=O)CCC(=O)N2CCC(Cc3ccccc3)CC2)s1,-0.1,-10.6,-5.3,3.8,-5.3,/
